The target in assay [1] is Progesterone receptor (Homo sapiens) (UniProt P06401). The assay can be described thus: qHTS assay to identify small molecule agonists of the progesterone receptor (PR) signaling pathway (AID 1346784; calls by dose curve; further: nearly all actives have a fitted effect of over 30% in size). The method in brief: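 PR-UAS-bla HEK 293T cells (beta-lactamase reporter under UAS) in 2% charcoal-stripped FBS, dosed with 23 nL compound after 6 hr, incubated 16hr at 37C. LiveBLAzer B/G FRET substrate added, fluorescence read after 2 hours.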
Progesterone receptor (Homo sapiens), sequence (P06401 whole entry, looked up): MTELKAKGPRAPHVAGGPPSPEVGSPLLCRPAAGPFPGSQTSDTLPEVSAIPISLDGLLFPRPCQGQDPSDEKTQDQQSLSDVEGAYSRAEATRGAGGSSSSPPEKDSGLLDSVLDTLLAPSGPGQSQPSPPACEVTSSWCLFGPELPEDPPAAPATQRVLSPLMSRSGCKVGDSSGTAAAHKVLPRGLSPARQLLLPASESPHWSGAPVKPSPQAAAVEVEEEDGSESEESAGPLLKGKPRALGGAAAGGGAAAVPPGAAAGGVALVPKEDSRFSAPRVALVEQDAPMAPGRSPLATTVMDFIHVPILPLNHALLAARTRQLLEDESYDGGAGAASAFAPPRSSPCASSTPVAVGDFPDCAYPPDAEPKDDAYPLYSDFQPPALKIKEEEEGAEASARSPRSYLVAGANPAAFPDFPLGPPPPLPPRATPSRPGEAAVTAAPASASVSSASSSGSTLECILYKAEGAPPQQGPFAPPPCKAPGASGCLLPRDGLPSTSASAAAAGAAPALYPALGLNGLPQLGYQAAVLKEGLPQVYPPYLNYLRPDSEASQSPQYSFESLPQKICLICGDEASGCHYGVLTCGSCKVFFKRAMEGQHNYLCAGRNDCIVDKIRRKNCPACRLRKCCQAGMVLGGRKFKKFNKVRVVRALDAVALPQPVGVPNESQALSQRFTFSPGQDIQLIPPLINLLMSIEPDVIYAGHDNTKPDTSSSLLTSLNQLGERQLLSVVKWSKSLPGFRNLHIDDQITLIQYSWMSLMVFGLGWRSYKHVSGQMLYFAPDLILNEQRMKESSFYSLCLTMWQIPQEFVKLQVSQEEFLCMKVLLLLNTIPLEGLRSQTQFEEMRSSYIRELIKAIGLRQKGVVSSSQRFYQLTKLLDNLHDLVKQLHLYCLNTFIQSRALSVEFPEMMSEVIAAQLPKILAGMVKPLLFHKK

Assay [2] has the same target. Briefly: qHTS assay to identify small molecule antagonists of the progesterone receptor (PR) signaling pathway (AID 1346795; active means well fitted inhibition curve with a large enough effect in the signal ratio in the repeat runs, not every such curve was filed as active; the % refers to the signal ratio). In a few lines: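 PR-UAS-bla HEK293T cells with beta-lactamase reporter under UAS control, in 2% charcoal-stripped FBS, treated with compounds plus 1 nM promegestone (R5020, final) for 16 hr at 37C. Read-out: FRET beta-lactamase substrate fluorescence after 2 hr at room temperature.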
On the technique in general: In qHTS, concentration-response curves come from the screen itself.

Assay [3] in a line: qHTS assay to identify small molecule antagonists of the progesterone receptor (PR) signaling pathway - cell viability counter screen (AID 1346798). Further: series mostly up to about 92 µM; nearly all actives have a fitted effect of over 50% in size. In a few lines:
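PR-UAS-bla HEK293T cells, 3,000/well in 2% charcoal-stripped FBS medium, dosed with compounds plus R5020 agonist and incubated 16 h at 37C. Viability then measured in the same wells by CellTiter-Glo luminescence after 30 min at RT.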

The nature of assay [4]: qHTS assay to identify small molecule agonists of the progesterone receptor (PR) signaling pathway - cell viability counter screen (AID 1346799; calls by dose curve; further: nearly all actives have a fitted effect of over 45% in size). In a few lines: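 Counter screen in the PR-UAS-bla HEK293T wells (2% charcoal-stripped FBS, 16 h compound exposure at 37 C) after the bla read. CellTiter-Glo added, 30 min at room temperature, luminescence read as cell viability.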

The nature of assay [5]: qHTS assay to identify small molecule antagonists of the TGF-beta/Smad signaling pathway - cell viability counter screen (AID 1346824). Further: nearly all actives have a fitted effect of over 50% in size. In a few lines: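 SBE-bla HEK 293T cells were plated overnight at 37 C, then given compounds in DMSO plus TGF-beta1 (added as 0.25 ng/mL solution) for 5 hr. After the bla read, CellTiter-Glo was added to the same wells and luminescence read after 30 min at room temperature.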

Assay [6] is described as follows: qHTS assay to identify small molecule agonists of the TGF-beta/Smad signaling pathway - cell viability counter screen (AID 1346829). Further: top concentration of the series differs between compounds; nearly all actives have a fitted effect of over 45% in size. The method in brief: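 HEK 293T SBE-bla line, 5 hr compound exposure at 37 C, multiplexed CellTiter-Glo viability read by luminescence.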
A short description of assay [7]: qHTS assay to identify small molecule agonists of the TGF-beta/Smad signaling pathway (AID 1346859; active means well fitted activation curve with a large enough effect in the signal ratio in the repeat runs, not every such curve was filed as active; the % refers to the signal ratio; further: series mostly up to about 77 µM). The method in brief:
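SBE-bla HEK293T cells plated overnight, then compound exposure for 5 h at 37 C. Beta-lactamase reporter read with LiveBLAzer B/G FRET substrate after 2 h at room temperature, fluorescence at 405 nm excitation, 460/530 nm emission.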

The target of assay [8] is Thyrotropin-releasing hormone receptor (Homo sapiens) (UniProt P34981). Briefly: qHTS assay to identify small molecule antagonists of the thyrotropin-releasing hormone receptor (TRHR) signaling pathway (AID 1346877; active means well fitted inhibition curve with a large enough effect in the repeat runs, not every such curve was filed as active; further: series mostly up to about 51 µM). In a few lines: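 Kinetic fluorescence (3 min, 1 s resolution) following stimulation with TRH at 1 nM final; HEK293 cells bearing human TRHR; 5 min compound preincubation at RT; concentration-response over 15 points, triplicates.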
Thyrotropin-releasing hormone receptor (Homo sapiens), sequence (P34981 whole entry, looked up): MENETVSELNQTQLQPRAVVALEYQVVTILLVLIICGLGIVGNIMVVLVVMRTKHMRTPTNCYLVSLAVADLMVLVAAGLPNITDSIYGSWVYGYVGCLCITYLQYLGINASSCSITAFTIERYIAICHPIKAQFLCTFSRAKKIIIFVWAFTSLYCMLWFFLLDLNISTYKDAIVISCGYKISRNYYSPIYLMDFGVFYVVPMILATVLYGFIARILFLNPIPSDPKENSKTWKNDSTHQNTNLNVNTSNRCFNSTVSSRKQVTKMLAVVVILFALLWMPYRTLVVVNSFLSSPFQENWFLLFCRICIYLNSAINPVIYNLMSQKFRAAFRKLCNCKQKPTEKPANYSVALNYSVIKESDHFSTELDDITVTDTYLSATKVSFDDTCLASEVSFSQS

Assay [9] has the same target. The assay can be described thus: qHTS assay to identify small molecule agonists of the thyrotropin-releasing hormone receptor (TRHR) signaling pathway (AID 1346891; calls by dose curve; further: series mostly up to about 58 µM). The method in brief: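 HEK293 cells expressing TRHR plated 18 h at 37 C/5% CO2, calcium dye-loaded 2 h at 37 C, then compound added (agonist mode); kinetic calcium fluorescence read 3 min at 1 s intervals; 15 concentrations in triplicate.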

Assay [10] is described as follows: Caspase-3/7 induction in HepG2 cells by small molecules, qHTS assay (AID 1346978). Further: nearly all actives have a fitted effect of over 15% in size. The method in brief: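 Wild-type HepG2 cells (2,000/well) were settled 5 h at 37 C, 5% CO2, then exposed to compounds in DMSO for 17 h. Caspase-3/7 activity was read by luminescence 30 min after adding Caspase-Glo 3/7 reagent at room temperature.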
A short description of assay [11]: Caspase-3/7 induction in CHO-K1 cells by small molecules, qHTS cell viability counter screen (AID 1346979). Further: nearly all actives have a fitted effect of over 35% in size. In a few lines: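 Wild-type CHO-K1 cells (1,500/well) treated with compound after 5 h plating; after 16 h at 37C, viability read as CellTiter-Fluor fluorescence following 1 h reagent incubation, in the same wells as the caspase read.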
A short description of assay [12]: Caspase-3/7 induction in CHO-K1 cells by small molecules, qHTS assay (AID 1346980). Further: nearly all actives have a fitted effect of over 15% in size. In a few lines:
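Wild-type cells were seeded at 1,500 per well and settled 5 hr at 37 C, 5% CO2, then exposed to DMSO-dissolved compounds for 17 hr. Caspase-Glo 3/7 reagent was added, and luminescence was read after 30min at room temperature.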

Assay [13] can be described thus: Caspase-3/7 induction in HepG2 cells by small molecules, qHTS cell viability counter screen (AID 1346981). Further: series mostly up to about 92 µM; nearly all actives have a fitted effect of over 30% in size. In a few lines:
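In this quantitative HTS counter screen, compounds delivered in DMSO were left on unmodified HepG2 cells for 16 hr at 37 C. Viability was then determined fluorometrically with CellTiter-Fluor, in parallel with caspase-3/7 induction in the same wells.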

Assay [14] has as its target Nuclear receptor subfamily 1 group I member 2 (Homo sapiens) (UniProt O75469). The assay can be described thus: Human pregnane X receptor (PXR) small molecule agonists, qHTS assay (AID 1346982). Further: nearly all actives have a fitted effect of over 35% in size. Further: potency means the concentration at half of the fitted maximal effect. The method in brief:
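Reporter HepG2 cells expressing PXR-Luc are cultured in charcoal-stripped FBS (5%), treated with compounds for 24 hr at 37 C, and assayed by ONE-Glo luminescence after 30 min at room temperature.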

The target of assay [15] is Cytochrome P450 2D6 (Homo sapiens) (UniProt P10635). The assay can be described thus: Cytochrome P450 Family 2 Subfamily D Member 6 (CYP2D6) small molecule antagonists: luciferase reporter qHTS assay (AID 1671196). Further: nearly all actives have a fitted effect of over 50% in size. Further: potency means the concentration at half of the fitted maximal effect. The method in brief:
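Test chemicals meet CYP2D6 plus proluciferin substrate (10 min, RT); NADPH regenerating solution then drives turnover for 1 h. Detection reagent halts the reaction; luminescence measured after 20 min.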
(In general: Reporter assays use an easily measured gene product as a stand-in for the process of interest.)

Assay [16] concerns the target Cytochrome P450 2C19 (Homo sapiens) (UniProt P33261). The assay can be described thus: Cytochrome P450 Family 2 Subfamily C Member 19 (CYP2C19) small molecule antagonists: luciferase reporter qHTS assay (AID 1671197). Further: nearly all actives have a fitted effect of over 65% in size. Further: potency means the concentration at half of the fitted maximal effect. The method in brief: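 First, compounds are pinned into enzyme-substrate mix and held 10 min at room temperature. Second, NADPH regeneration solution is added and plates incubate 1 h at 37C. Third, detection reagent is added and luminescence read after 20 min.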

Assay [17] is described as follows: Human pregnane X receptor (PXR) small molecule agonists, qHTS cell viability counter screen (AID 1346977). Further: nearly all actives have a fitted effect of over 50% in size. In a few lines: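 PXR-Luc HepG2 cells (2,000/well, 5% charcoal-stripped FBS) preincubated 5 hr, then exposed to compounds 24 hr at 37 C. Viability read in the same wells by CellTiter-Fluor fluorescence, reagent added at 23 hr, 1 hr incubation.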
Assay [18] concerns the target Nuclear receptor subfamily 1 group I member 2 (Rattus norvegicus) (UniProt Q9R1A7). Briefly: Rat pregnane X receptor (rPXR) activation by small molecules, qHTS assay (AID 1346983). Further: nearly all actives have a fitted effect of over 20% in size. Particulars: rPXR luciferase reporter cells, One-Glo luminescence, 24 h; active compounds read high. The method in brief: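 Cell-based rPXR luciferase reporter assay, 2,000 cells per well, rested 5hr at 37 C before compound addition in DMSO, then 24 hr at 37 C. One-Glo reagent was added and luminescence read after 30 min at room temperature.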

The target of assay [19] is Nuclear receptor subfamily 1 group I member 2 (Homo sapiens) (UniProt O75469). The assay can be described thus: CYP3A4 induction through human pregnane X receptor (PXR) by small molecules, qHTS assay (AID 1346984). Further: nearly all actives have a fitted effect of over 40% in size. Further: potency means the concentration at half of the fitted maximal effect. The method in brief:
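Induction measured in HepG2-based DPX-2 cells co-expressing human PXR and a CYP3A4 promoter-driven luciferase. After a 24-hour compound exposure, cells received CYP3A4 luciferin substrate at 3uM final for 3 hours, and light output was then recorded.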

For assay [20] the target is unchanged. The assay can be described thus: Human pregnane X receptor (PXR) activation by small molecules, qHTS assay (AID 1346985). Further: nearly all actives have a fitted effect of over 40% in size. Further: potency means the concentration at half of the fitted maximal effect. In a few lines: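 DPX-2 cells (HepG2 co-transfected with a PXR response element and a CYP3A4-promoter luciferase construct) were seeded at 2,000 per well, rested 5 hr at 37C, then exposed to DMSO-dissolved compounds for 24 hr. Activation was read as luciferase luminescence.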

“And” between values parts separate entries of the source, which are not always exact repeats. Equal entries are not always repeated. Values without a mark were called inactive. Results filed as inconclusive are left out. The source made the active and inactive calls. Unless noted, the call rests on the fitted dose curve; in most records, active means well fitted curve in the direction sought with a large enough effect in the repeat runs; inconclusive means weak or mixed curves; inactive means no such curve, though single readings can be large; an effect the other way counts as inactive or inconclusive.
On the % scale 0 is the no-effect control and ±100 the full control effect.

Nuclear receptor subfamily 1 group I member 2 (Homo sapiens), sequence (O75469 whole entry, looked up): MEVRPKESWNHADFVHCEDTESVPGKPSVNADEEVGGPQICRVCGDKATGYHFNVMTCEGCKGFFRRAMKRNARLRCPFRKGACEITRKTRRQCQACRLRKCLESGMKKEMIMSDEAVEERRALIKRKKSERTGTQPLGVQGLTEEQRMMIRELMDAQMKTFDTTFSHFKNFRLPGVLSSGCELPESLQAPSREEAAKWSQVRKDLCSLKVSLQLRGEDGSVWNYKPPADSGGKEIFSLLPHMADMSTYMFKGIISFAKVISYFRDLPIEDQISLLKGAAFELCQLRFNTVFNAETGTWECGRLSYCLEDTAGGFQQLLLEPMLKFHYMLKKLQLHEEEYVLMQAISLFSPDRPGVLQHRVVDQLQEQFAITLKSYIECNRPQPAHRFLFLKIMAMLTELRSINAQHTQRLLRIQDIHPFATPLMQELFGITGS
Cytochrome P450 2D6 (Homo sapiens), sequence (P10635 whole entry, looked up): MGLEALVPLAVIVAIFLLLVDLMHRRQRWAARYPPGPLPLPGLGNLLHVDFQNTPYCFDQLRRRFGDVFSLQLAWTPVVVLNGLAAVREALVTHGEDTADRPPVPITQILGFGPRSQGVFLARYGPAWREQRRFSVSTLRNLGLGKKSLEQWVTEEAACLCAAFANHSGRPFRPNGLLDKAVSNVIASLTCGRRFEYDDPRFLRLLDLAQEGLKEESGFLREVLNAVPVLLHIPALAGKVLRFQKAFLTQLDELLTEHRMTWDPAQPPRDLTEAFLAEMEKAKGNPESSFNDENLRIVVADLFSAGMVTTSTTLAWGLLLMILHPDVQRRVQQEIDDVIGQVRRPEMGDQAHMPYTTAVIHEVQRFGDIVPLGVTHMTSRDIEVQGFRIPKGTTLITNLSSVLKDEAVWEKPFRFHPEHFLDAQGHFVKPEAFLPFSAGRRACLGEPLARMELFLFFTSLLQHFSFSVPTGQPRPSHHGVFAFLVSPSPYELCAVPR
Cytochrome P450 2C19 (Homo sapiens), sequence (P33261 whole entry, looked up): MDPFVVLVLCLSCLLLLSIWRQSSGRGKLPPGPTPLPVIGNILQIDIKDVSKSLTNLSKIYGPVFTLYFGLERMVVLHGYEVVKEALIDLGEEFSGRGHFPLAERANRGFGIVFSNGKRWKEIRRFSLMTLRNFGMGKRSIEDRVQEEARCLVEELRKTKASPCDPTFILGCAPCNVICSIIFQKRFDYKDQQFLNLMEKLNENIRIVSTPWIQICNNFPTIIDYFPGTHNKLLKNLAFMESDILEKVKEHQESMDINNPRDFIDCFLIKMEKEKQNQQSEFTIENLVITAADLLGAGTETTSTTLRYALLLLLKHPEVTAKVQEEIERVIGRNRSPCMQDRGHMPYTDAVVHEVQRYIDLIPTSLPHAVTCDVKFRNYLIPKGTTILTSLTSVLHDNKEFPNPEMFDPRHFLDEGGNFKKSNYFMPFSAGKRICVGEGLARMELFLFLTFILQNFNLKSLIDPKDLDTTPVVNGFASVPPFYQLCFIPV
Nuclear receptor subfamily 1 group I member 2 (Rattus norvegicus), sequence (Q9R1A7 whole entry, looked up): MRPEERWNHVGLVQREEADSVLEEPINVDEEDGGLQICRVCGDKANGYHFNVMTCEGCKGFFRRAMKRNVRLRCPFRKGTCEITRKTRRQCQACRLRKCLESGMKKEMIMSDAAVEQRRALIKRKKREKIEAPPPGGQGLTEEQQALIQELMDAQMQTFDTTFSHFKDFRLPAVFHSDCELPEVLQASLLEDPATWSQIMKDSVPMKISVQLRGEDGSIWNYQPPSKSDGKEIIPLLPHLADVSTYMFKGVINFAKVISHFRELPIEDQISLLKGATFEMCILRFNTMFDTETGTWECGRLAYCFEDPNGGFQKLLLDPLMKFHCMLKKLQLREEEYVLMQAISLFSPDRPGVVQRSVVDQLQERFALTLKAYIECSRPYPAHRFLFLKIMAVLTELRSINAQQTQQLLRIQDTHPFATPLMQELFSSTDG

Turning to `OCCCC1CCCCC1`, the Potency entry in assay [1], in assay [2], in [3], in [4], in assay [5] and in assay [10] was “inactive” each time. Moreover, the Potency result in [11], in assay [13], in assay [14], in assay [15] and in assay [16] was “inactive” each time. For the same compound, the compound was classed as inactive in assay [6], in assay [7], in assay [8], in [9] and in [12].
Regarding `COC(=O)c1ccc(C)cc1C1=NC(C)(C(C)C)C(=O)N1` (stereo not given), the Potency result in [1], in [2], in [3], in assay [4], in assay [5] and in assay [17] was “inactive” throughout. For the same compound, the Potency entry in assay [10], in [11], in [13], in assay [15] and in [16] was “inactive” each time. Further, the call in [6], in assay [7], in assay [9] and in assay [12] was inactive.
Take `O=C(CCCN1CCN(c2ccccn2)CC1)c1ccc(F)cc1`: the Potency entry in [1], in assay [2], in assay [3], in assay [4], in assay [5] and in [10] was “inactive” in each case. The Potency result in [11] was “inactive”. Further, the compound was called inactive in assay [6], in [7], in assay [8], in assay [9] and in [12]. Moreover, the Potency was 6.68 µM (active) in assay [14]; 12.6 µM (active) in assay [19]; 10 µM (active) in assay [20]; 11 µM (active) in assay [15]; 34.7 µM (active) in [16]. Further, the max activation in assay [18] is 0.0374%.
In the case of `CC(C)CCCC(C)N` (stereo not given), the Potency entry in [1], in [2], in [3], in assay [4], in assay [5] and in [10] was “inactive” throughout. Also, the Potency result in [13], in assay [14], in assay [19], in [20] and in [15] was “inactive” each time. The compound was classed as inactive in assay [6], in assay [7], in assay [9] and in [12]. Besides, in [18], the max activation is -5.35%.
On to `CC(C)=CCCC(C)CC(=O)O` (stereo not given), for which the Potency entry in assay [1], in assay [2], in [3], in [4], in assay [5] and in assay [17] was “inactive” each time. For the same compound, the Potency result in assay [10], in [14] and in assay [15] was “inactive” in each case. For the same compound, the call in assay [6], in assay [7], in assay [8], in assay [9] and in assay [12] was inactive. Moreover, in [16], the Potency is 35.6 µM (active).
On to `COC(=O)[C@@H](N)Cc1ccc(O)c(O)c1`, for which the Potency result in assay [1], in [2], in [3], in [4], in assay [5] and in assay [10] was “inactive” each time. The Potency entry in [11], in assay [13], in assay [14], in assay [19], in [20] and in assay [15] was “inactive” throughout. Besides, the Potency result in [16] was “inactive”. Moreover, the result in [6], in [7] and in assay [9] was inactive. For the same compound, in assay [18], the max activation is -6.8%.
On to `O=C1CCCCCCCCCCCN1`, for which the Potency entry in [1], in assay [2], in assay [3], in [4], in [5] and in assay [17] was “inactive” throughout. The Potency entry in [10], in assay [11], in assay [13] and in [15] was “inactive” each time. Further, the result in [6], in assay [7], in assay [9] and in assay [12] was inactive. For the same compound, the Potency in [14] was 48.5 µM (active) and 27.3 µM (active).
Regarding `N=C(N)c1ccc2cc(OC(=O)c3ccc(N=C(N)N)cc3)ccc2c1`, the Potency result in [1], in assay [2], in assay [3], in [4], in [5] and in assay [17] was “inactive” in each case. The Potency entry in assay [10], in [11], in [14], in assay [19], in assay [20] and in assay [15] was “inactive” in each case. Further, the Potency result in [16] was “inactive”. For the same compound, the compound was classed as inactive in [6], in assay [7], in assay [9] and in assay [12]. Besides, the max activation in assay [18] is -2.79%.

The record behind these values is PubChem BioAssay (Tox21).
